Source: PubChem BioAssay (several laboratories)
Sampled rows, rich in hits. Any-hit rate of the full collection: about 0.5%.
E coli growth-1: E. coli growth inhibition, primary screen, OD600; hit rate 0.21% among 330,000; Escherichia coli growth, 23 h; hits give low values; OD600 absorbance (concentration not given with the values);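 active means OD600 absorbance below the run mean of sample wells minus 3.6 SD, in any replicate, cut at about 0.56 in these data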
phage Ecoli inh: growth loss of phage-infected E. coli, primary screen, RecBCD inhibitor project, absorbance, with phage, HTS; hit rate 0.26% among 360,000; inhibition, % at 11.9 µM; in the data active means inhibition above about 11%
Tat export inh: E. coli Tat export inhibitors, primary screen, MC4100, TorA-mCherry reporter, fluorescence, single point. hit rate 0.036% among 340,000. inhibition, % at 10 µM. AID 488895, 2010;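 active means mean replicate inhibition at least 50% and at least half of replicates individually reaching 50%; inconclusive means only one of the two criteria met; inactive means neither criterion met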;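 further: exported cargo escapes ClpAP degradation while cytoplasmic cargo is degraded and loses fluorescence; 0% = median of neutral control wells and 100% = median of NaSCN control wells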
AddAB inh: growth inhibition of E. coli expressing H. pylori AddAB, primary screen, AddAB inhibitor project, absorbance; inhibition, % at 11.9 µM; hit rate 0.29% among 330,000; in the data active means inhibition above about 12%;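 further: 0% = vehicle wells of infected cells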
E coli growth-2: E. coli V3065 growth inhibition, primary screen, counter-screen for AddAB inhibitor project, absorbance, OD600 | 18 h | inhibition, % at 11.9 µM | hit rate 0.27% among 330,000;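 active means inhibition above the campaign's mean inhibition across all tested compounds plus 3 SD, cut at about 9.9% in these data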;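 further: uninfected addAB+ strain grown without phage in ampicillin broth; 0% = DMSO wells and 100% = ciprofloxacin 0.95 µg/ml wells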
AddAB confirm: growth loss of phage-infected E. coli expressing H. pylori AddAB, confirmation, AddAB inhibitor project, absorbance, E. coli V3065, T4 phage, triplicate; hit rate 64% among 880; OD; T4 phage with gene 2 nonsense mutations; AID 488942, 2010; shares compounds with AddAB inh; inhibition, % at 11.9 µM;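 active means mean inhibition above a set limit taken from the earlier primary screen, cut at about 13% in these data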;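 further: higher means less bacterial growth since AddAB block lets phage replicate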
RecBCD counter: growth loss of RecBCD+ E. coli with mutant T4 phage, counter-screen for AddAB inhibitor project, absorbance, V66 E. coli; shares compounds with AddAB inh; OD growth; inhibition, % at 11.9 µM; hit rate 73% among 880; AID 488955, 2010;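 active means mean inhibition above the mean of solvent-only control wells plus 3 SD, cut at about 4% in these data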;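 further: optical density read after an 18 h incubation at 37 °C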
bact viab count: bacterial viability inhibition counter-screen, confirmation, counter-screen for AddAB inhibitor project, absorbance; shares compounds with AddAB inh; absorbance (AddAB counterscreen); inhibition, % at 11.9 µM; hit rate 35% among 880; AID 488956, 2010; in the data active means inhibition above about 25%
* marks the source's active call; other numbers are inactive results; ? = inconclusive; . = no result shown.

SMILES | E coli growth-1 | phage Ecoli inh | Tat export inh | AddAB inh | E coli growth-2 | AddAB confirm | RecBCD counter | bact viab count
COc1ccc(NC(=O)C2CC=CC3CCN(Cc4ccc(Cl)c(Cl)c4)C(=O)C32)cc1 (stereo unspecified) | 0.663 | . | . | . | . | . | . | .
Cn1cc(S(=O)(=O)N2CCOCC2)cc1C(=O)NCCc1ccccc1 | 0.717 | . | -0.5 | 98.6* | 98.8* | -3.2 | -0.7 | -1.9
CC(=O)c1ccc(NC(=O)c2ccc(NC(=O)c3ccco3)cc2)cc1 | 0.693 | . | 2.9 | 3.2 | 2.4 | . | . | .
CCOc1ccc(N2CC(C(=O)NCCN3C(=O)S/C(=C\c4ccc(OC)cc4)C3=O)CC2=O)cc1 (stereo unspecified) | 0.717 | 0.9 | -9.6 | 0.9 | -0.5 | . | . | .
CCC(=NO)C(=O)c1ccc(Br)cc1 | 0.712 | . | . | . | . | . | . | .
O=C(COC(=O)c1ccccc1NC(=O)c1ccco1)NCC1CCCCC1 | 0.682 | 0.0 | -6.0 | 97.0* | 97.5* | -1.7 | 1.6 | -0.4
COCC1CCN(Cc2nc(COc3ccccc3)no2)C1 (stereo unspecified) | 0.709 | -0.8 | 4.7 | 32.2* | 32.8* | -4.8 | -1.1 | -5.0
CCc1nnc(NS(=O)(=O)c2ccc(N=Cc3c(C)[nH]n(-c4ccc(Cl)cc4)c3=O)cc2)s1 | . | 9.5 | -8.3 | 13.5* | 8.9 | 8.5 | 7.0* | 10.8
Cc1c(Cl)c([N+](=O)[O-])nn1Cc1ccc(C(=O)Nc2ccc(Cl)cn2)o1 | 0.695 | 1.9 | -6.5 | 0.9 | 0.3 | . | . | .
O=C(Nc1cccc([N+](=O)[O-])c1)c1ccncc1 | 0.701 | 4.0 | -6.6 | 4.7 | -1.5 | . | . | .
CCOCCn1c(CN(C)Cc2ccccc2)nc2c1c(=O)n(C)c(=O)n2C | 0.743 | 3.9 | -14.1 | 100.0* | 100.1* | -5.0 | -0.9 | -3.7
O=C(Nc1ccccc1N1CCCC1)c1ccc([N+](=O)[O-])o1 | 0.667 | 1.7 | -9.1 | 14.0* | 7.5 | 23.3* | 2.5 | 6.5
Fc1ccc(CN2CCCN(Cc3nc(-c4ccc5c(c4)OCO5)no3)CC2)cc1 | 0.656 | 4.3 | -1.6 | 2.6 | -0.1 | . | . | .
COc1ccc(-c2nn(-c3ccccc3)cc2C=NNC(=O)c2ccc3c(c2)OCO3)cc1 | 0.691 | . | . | . | . | . | . | .
CCn1cc(C(=O)OCC(=O)c2cc(C)n(-c3cccc(C(F)(F)F)c3)c2C)c(=O)c2ccc(C)nc21 | 0.719 | 5.9 | 16.0 | 2.0 | -2.0 | . | . | .
O=C(NCCCn1ccnc1)C(=O)NCC(c1cccnc1)N1CCN(c2ccccc2)CC1 (stereo unspecified) | 0.741 | 0.8 | -2.9 | 96.9* | 97.5* | -4.5 | 0.2 | -0.4
CCCn1c(NC(=O)c2ccc([N+](=O)[O-])o2)nc2ccccc21 | 0.632 | 10.5 | -5.2 | 15.0* | 8.1 | 58.5* | 4.7* | 15.2
OCCC1CC(O)C(O)[C@@]2(CCCCO2)O1 (stereo partly specified) | 0.67 | . | . | . | . | . | . | .
O=C(NNC(=O)C1CCN(S(=O)(=O)c2ccccc2C(F)(F)F)CC1)c1ccccc1O | 0.685 | 8.8 | -24.0 | 13.6* | 9.6 | 13.2* | 8.8* | 11.1
COc1ccc(NC(=O)CSc2nc3ncccc3[nH]2)cc1OC | 0.703 | 5.5 | -9.3 | 12.5* | 3.3 | -2.2 | 3.8 | 0.6
Cc1ccc(C=NNC(=O)CCCOc2ccc(Cl)cc2Cl)cc1 | 0.713 | . | . | . | . | . | . | .
CCn1cc(C(=O)NN)c(=O)c2cc(F)c(N3CCN(C)CC3)cc21 | 0.551 | 2.5 | -2.7 | 17.9* | 15.8* | 47.3* | -0.6 | 29.1*
C=C1CCN(C(C(=O)NCc2cc(OC)c(OC)c(OC)c2)C(C)C)S(=O)(=O)c2ccccc21 (stereo unspecified) | 0.688 | . | . | . | . | . | . | .
COc1cc(C=NNC(=S)Nc2cccc(S(=O)(=O)N(C)C)c2)ccc1O | 0.677 | . | . | . | . | . | . | .
O=C(/C=C/c1ccc(F)cc1)NC(=S)NNC(=O)c1cnccn1 | 0.663 | 3.8 | -6.0 | 3.5 | 0.3 | . | . | .
SMILES | E coli growth-1 | phage Ecoli inh | Tat export inh | AddAB inh | E coli growth-2 | AddAB confirm | RecBCD counter | bact viab count
CCC(=O)NC(c1cccs1)c1cc(Cl)c2ccccc2c1O (stereo unspecified) | 0.695 | 2.0 | 0.7 | 3.5 | 1.1 | . | . | .
CC1C(=O)N2CCCc3cc(S(=O)(=O)N(C)c4ccccc4)cc1c32 (stereo unspecified) | 0.658 | -1.6 | -1.0 | 43.9* | 23.0* | 1.4 | -2.1 | -0.1
Cn1c(=O)cc(C(=O)NN=Cc2ccc(Cl)cc2)[nH]c1=O | 0.6 | . | . | . | . | . | . | .
CCn1ccc(C(=O)NC2C(=O)N3C(C(=O)O)=C(C)CSC23)n1 (stereo unspecified) | 0.718 | 1.4 | -4.8 | 1.4 | 1.1 | . | . | .
O=C1CC(c2ccc(OC3OC(CO)C(O)C(O)C3O)cc2)Oc2cc(O)ccc21 (stereo unspecified) | 0.631 | . | . | . | . | . | . | .
COc1ccc(Cc2nnc(NN)[nH]c2=O)cc1OC | 0.0805* | 0.4 | 11.5 | 97.2* | 92.7* | 98.8* | 11.5* | 96.6*
COc1cc(NC(=O)CC(C)=NNC(=O)C(OC)c2ccccc2)c(OC)cc1Cl (stereo unspecified) | 0.66 | . | . | . | . | . | . | .
O=C(CSc1ncccn1)NC(=O)Nc1ccc2c(c1)OCCO2 | 0.558 | 7.2 | -4.1 | 12.4* | 8.7 | 8.2 | 6.4* | 5.2
CCC(=O)N1CCN(c2cc3c(cc2F)c(=O)c(C(=O)O)cn3CC)CC1 | 0.069* | 8.1 | 30.1 | 96.9* | 70.0* | 99.6* | 8.4* | 98.0*
CCC1=C(OC(=O)N(CC)CC)N2C(=O)OC(=NCC3CC3)[C@]2(C)C2C1=CCC1C(=O)N(CC)C(=O)C12 (stereo partly specified) | 0.685 | . | . | . | . | . | . | .
S=c1[nH]nc(COc2ccccc2)n1N=Cc1ccncc1 | 0.708 | . | . | . | . | . | . | .
C(C#CCCCCCCCCC[n+]1ccccc1)#CCCCCCCCCC[n+]1ccccc1 | 0.0635* | . | 81.6* | 100.9* | 102.0* | 100.2* | 100.4* | 101.0*
O=C(Nc1nnc(N2CCCCCC2)s1)c1cc(-c2ccc(Br)cc2)on1 | 0.756 | 0.5 | 8.6 | 1.3 | 2.6 | . | . | .
CCCC(=O)NC(c1cccs1)c1cc([N+](=O)[O-])c2cccnc2c1O (stereo unspecified) | 0.659 | 3.0 | -6.7 | 4.8 | -1.2 | . | . | .
CCCCNC(=O)O[C@H]1C[C@@H]2CCN3C(=O)CCC[C@H]([C@H]1CC)[C@H]23 | . | 2.9 | -9.6 | 15.2* | 2.3 | -2.2 | 1.2 | -4.0
CCOC(=O)c1cn(CC)c2cc(N3CCOCC3)c(F)cc2c1=O | 0.535* | 6.9 | 5.8 | 58.3* | 52.7* | 70.4* | -0.8 | 14.9
O=C(C[n+]1ccccc1)NN=Cc1ccc(Cl)cc1 | 0.666 | . | . | . | . | . | . | .
COC(=O)c1cc(S(=O)(=O)NCc2ccc(F)cc2)cn1C | 0.741 | 2.4 | -0.8 | 15.3* | 5.4 | -1.1 | 0.5 | -2.3
CCN(CC)C(=O)COc1ccc(C=NNC(=O)c2cc(-c3ccccc3OC)nc3ccccc23)cc1OC | 0.679 | . | . | . | . | . | . | .
